Test [1] can be described thus: qHTS assay for small molecule agonists of retinoid X receptor alpha signaling (AID 588544; calls by dose curve;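 as to activation: 0% = DMSO basal wells and 100% = reference agonist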). The conditions noted are these: HEK293T RXRa-UAS-bla, beta-lactamase reporter, 18 h; 530 nm emission. (In general: Quantitative high-throughput screening tests each substance at several concentrations.)
The target of test [2] is Retinoic acid receptor RXR-alpha (Homo sapiens) (UniProt P19793). The description is as above. The following applies: HEK293T RXRa-UAS-bla, beta-lactamase reporter, 18 h; series mostly up to 76.7 µM.
Retinoic acid receptor RXR-alpha (Homo sapiens), sequence (P19793 whole entry, looked up): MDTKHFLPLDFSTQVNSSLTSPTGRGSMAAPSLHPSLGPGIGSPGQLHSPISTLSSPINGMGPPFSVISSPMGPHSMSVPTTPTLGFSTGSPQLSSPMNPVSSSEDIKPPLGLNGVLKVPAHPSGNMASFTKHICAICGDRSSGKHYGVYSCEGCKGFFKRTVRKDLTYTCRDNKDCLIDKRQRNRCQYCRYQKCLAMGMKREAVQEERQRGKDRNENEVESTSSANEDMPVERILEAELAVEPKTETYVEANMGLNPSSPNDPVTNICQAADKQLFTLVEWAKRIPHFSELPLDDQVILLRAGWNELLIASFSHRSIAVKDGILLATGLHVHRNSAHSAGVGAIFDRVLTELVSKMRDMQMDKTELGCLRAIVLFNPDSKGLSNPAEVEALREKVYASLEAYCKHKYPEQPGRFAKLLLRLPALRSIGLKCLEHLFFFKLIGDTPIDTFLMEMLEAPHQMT
Test [3] deals with Thyroid hormone receptor beta (Homo sapiens) (UniProt P10828). Put plainly: qHTS assay for small molecule agonists of thyroid hormone receptor beta signaling (AID 588545; calls by dose curve;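 also: 0% = DMSO only and 100% = 10 nM T3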). The conditions noted are these: TR-UAS-bla GripTite HEK 293, beta-lactamase ratio, agonist mode, 18 h, percent of T3 response, DMSO as zero; series mostly up to 76.7 µM. The essentials:
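Stimulation of a TR-driven beta-lactamase reporter was quantified in GripTite HEK 293 cells. Compound series ran for 18 hrs; curves were normalized to T3 and DMSO controls and fitted to yield EC50.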

Test [4] is described as follows: qHTS assay for small molecule antagonists of retinoid X receptor alpha signaling (AID 588546; active = well fitted inhibition curve with a large enough effect in the signal ratio, with a control signal flat, not every such curve was filed as active; the % refers to the signal ratio;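 also: cells stimulated with 9-cis-retinoic acid as agonist; % is scaled to controls: 0 for no effect and ±100 for the full control effect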). The conditions noted are these: HEK293T RXRa-UAS-bla, beta-lactamase ratio, antagonist mode; measured here: W530 green channel, cytotoxicity proxy. The essentials: (§1)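 Beta-lactamase reporter inhibition, read as CCF4 fluorescence ratio (ex 405, em 460/530 nm) after 2 h at RT. HEK293T UAS-bla cells, 2500/well, were stimulated with 9-cis-RA at 500 or 100 nM final alongside test compound for 18 h at 37 C.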

Test [5] concerns the target Retinoic acid receptor RXR-alpha (Homo sapiens) (UniProt P19793). The test is described as above. The following applies: HEK293T RXRa-UAS-bla, beta-lactamase ratio, antagonist mode. The essentials: as §1
In test [6] the target is Thyroid hormone receptor beta (Homo sapiens) (UniProt P10828). Briefly: qHTS assay for small molecule antagonists of thyroid hormone receptor beta signaling (AID 588547; active = well fitted inhibition curve with a large enough effect in the signal ratio, with a control signal flat, not every such curve was filed as active; the % refers to the signal ratio;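 also: cells stimulated with 0.4 nM T3 agonist during compound exposure; % is scaled to controls: 0 for no effect and ±100 for the full control effect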). The following applies: TR-UAS-bla HEK293, beta-lactamase ratio, antagonist mode, 18 h. The essentials:
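TR-UAS-bla GripTite HEK293 cells in 2% charcoal/dextran FBS medium were preincubated 4 h at 37 C, given compound (0.59 nM to 92 uM) plus 0.4 nM T3 (final) for 18 h, then CCF4 for 2 h at RT; Hill fit gave IC50.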

Test [7] deals with Voltage-gated inwardly rectifying potassium channel KCNH2 (Homo sapiens) (UniProt Q12809). Briefly: qHTS Assay for Small Molecule Inhibitors of the Human hERG Channel Activity (AID 588834).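 Also: top concentration of the series differs between compounds; % is scaled to controls: 0 for no effect and ±100 for the full control effect; lower thallium flux fluorescence means stronger hERG block; nearly all actives have a fitted effect of over 50% in size.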 The following applies: U2OS BacMam hERG, FluxOR thallium flux fluorescence; series mostly up to 92.2 µM. The essentials: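 U2OS cells transduced with hERG via BacMam (MOI ~100), plated 2000/well, loaded with FluxOR thallium dye, compound ~10 min, then stimulation buffer; fluorescence decrease read kinetically; AC50 from Hill fits.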
Voltage-gated inwardly rectifying potassium channel KCNH2 (Homo sapiens), sequence (Q12809 whole entry, looked up): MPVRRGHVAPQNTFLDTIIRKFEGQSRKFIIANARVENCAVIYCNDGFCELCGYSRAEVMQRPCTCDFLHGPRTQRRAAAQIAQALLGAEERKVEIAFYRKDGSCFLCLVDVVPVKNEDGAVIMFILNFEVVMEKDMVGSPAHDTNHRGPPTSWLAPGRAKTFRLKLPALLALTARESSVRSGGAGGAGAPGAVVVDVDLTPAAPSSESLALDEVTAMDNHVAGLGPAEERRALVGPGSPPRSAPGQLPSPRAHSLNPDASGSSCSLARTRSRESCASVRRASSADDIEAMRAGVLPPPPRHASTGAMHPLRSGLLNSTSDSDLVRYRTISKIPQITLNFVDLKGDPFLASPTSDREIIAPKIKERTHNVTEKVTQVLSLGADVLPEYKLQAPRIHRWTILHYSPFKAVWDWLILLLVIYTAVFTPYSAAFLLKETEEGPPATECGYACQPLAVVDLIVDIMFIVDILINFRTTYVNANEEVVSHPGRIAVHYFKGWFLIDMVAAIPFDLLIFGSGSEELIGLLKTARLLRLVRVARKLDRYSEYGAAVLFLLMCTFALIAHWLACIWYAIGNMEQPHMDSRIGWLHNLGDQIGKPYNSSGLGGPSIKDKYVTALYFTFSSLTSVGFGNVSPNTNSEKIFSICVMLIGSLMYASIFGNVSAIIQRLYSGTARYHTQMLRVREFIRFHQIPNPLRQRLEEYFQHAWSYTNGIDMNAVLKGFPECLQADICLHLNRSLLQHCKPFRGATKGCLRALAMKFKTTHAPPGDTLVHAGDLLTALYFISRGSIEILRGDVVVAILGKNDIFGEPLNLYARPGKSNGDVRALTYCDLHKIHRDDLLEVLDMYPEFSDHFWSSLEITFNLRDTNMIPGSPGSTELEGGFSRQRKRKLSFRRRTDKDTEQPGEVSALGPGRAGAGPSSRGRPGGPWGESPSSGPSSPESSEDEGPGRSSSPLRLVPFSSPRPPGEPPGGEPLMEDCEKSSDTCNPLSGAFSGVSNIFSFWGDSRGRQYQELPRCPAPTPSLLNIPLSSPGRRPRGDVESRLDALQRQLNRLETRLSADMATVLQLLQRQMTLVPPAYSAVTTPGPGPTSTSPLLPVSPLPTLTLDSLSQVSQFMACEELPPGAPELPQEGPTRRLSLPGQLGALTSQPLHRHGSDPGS

The nature of test [8]: qHTS assay for small molecule agonists of the antioxidant response element (ARE) signaling pathway (AID 651741; active = well fitted activation curve with a large enough effect in the signal ratio; the % refers to the signal ratio; also: % of control where 0% means no effect). The following applies: HepG2 ARE-bla reporter, beta-lactamase FRET ratio, 16 h; series mostly up to 96 µM. The essentials:
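Compounds in DMSO are pinned onto HepG2 ARE-bla cells (2,000/well) that were preincubated 5 h; plates stay 16 h at 37 C, then beta-lactamase activity is detected with LiveBLAzer B/G substrate by fluorescence.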

Test [9] is described as follows: qHTS assay for small molecule activators of the p53 signaling pathway (AID 651743; active = well fitted activation curve with a large enough effect in the signal ratio, not every such curve was filed as active; the % refers to the signal ratio; also: % of control where 0% means no effect). The conditions noted are these: HCT-116 p53RE-bla, beta-lactamase FRET ratio, 16 h; stronger effect = higher value. The essentials:
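Cell-based beta-lactamase reporter (p53 response elements, HCT-116 background). After a 5-hour preincubation, cells received compound for 16 hours at 37 C; substrate development ran 2 hours at room temperature.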

The nature of test [10]: qHTS assay for small molecule disruptors of the mitochondrial membrane potential - 1 hr assay (AID 651754; calls by dose curve; also: % is scaled to controls: 0 for no effect and ±100 for the full control effect; nearly all actives have a fitted effect of over 35% in size). The conditions noted are these: series mostly up to 92.2 µM. The essentials:
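HepG2, 2,000 cells/well, overnight attachment; cpd or DMSO 1 hr, 37C/5% CO2; Mito-MPS dye 30 min, 37C; fluorescence monomer (490/535) and aggregate (540/590).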

Test [11] in a line: qHTS assay for small molecule disruptors of the mitochondrial membrane potential - 5 hr assay (AID 651755; calls by dose curve; also: % is scaled to controls: 0 for no effect and ±100 for the full control effect; nearly all actives have a fitted effect of over 40% in size). The following applies: JC-1-type ratio dye; series mostly up to 92.2 µM. The essentials:
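HepG2 cells, attached overnight at 37C, were exposed to compound or DMSO for 5 hr at 37C, 5% CO2. Mito-MPS dye was then added for 30 min, and fluorescence read at 490/535 nm (monomers) and 540/590 nm (aggregates).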

Test [12] concerns the target Tumor necrosis factor (Homo sapiens) (UniProt P01375). Put plainly: qHTS assay to identify small molecules that stimulate Tumor Necrosis Factor-alpha (TNF-alpha) secretion (AID 651757; active = well fitted curve in the direction sought with a large enough effect in the signal ratio; the % refers to the signal ratio; also: 0% is about no effect). The following applies: Human cells, HTRF 665/615 ratio; series mostly up to 92.2 µM. The essentials: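 Read-out is HTRF, a TR-FRET sandwich of cryptate- and XL665-labeled anti-TNF-alpha antibodies detecting cytokine secreted by THP-1 cells. Cells had been incubated with test compounds at 37 C for 17 hrs beforehand.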

Test [13] deals with Peroxisome proliferator-activated receptor alpha (Homo sapiens) (UniProt Q07869). Put plainly: qHTS assay for small molecule agonists of the peroxisome proliferator-activated receptor alpha (PPARalpha) signaling pathway (AID 651778). Also: % of control where 0% means no effect. The following applies: PathHunter PPARalpha complementation, chemiluminescence, 6 h; stronger effect = higher value. The gist of the method: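 Cells plated at 2,000/well and held overnight at 37 C, 5% CO2, then compound added by pin tool for 6 hr; after PathHunter detection reagent and 60 min at room temperature, chemiluminescence from enzyme complementation was read.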
Peroxisome proliferator-activated receptor alpha (Homo sapiens), sequence (Q07869 whole entry, looked up): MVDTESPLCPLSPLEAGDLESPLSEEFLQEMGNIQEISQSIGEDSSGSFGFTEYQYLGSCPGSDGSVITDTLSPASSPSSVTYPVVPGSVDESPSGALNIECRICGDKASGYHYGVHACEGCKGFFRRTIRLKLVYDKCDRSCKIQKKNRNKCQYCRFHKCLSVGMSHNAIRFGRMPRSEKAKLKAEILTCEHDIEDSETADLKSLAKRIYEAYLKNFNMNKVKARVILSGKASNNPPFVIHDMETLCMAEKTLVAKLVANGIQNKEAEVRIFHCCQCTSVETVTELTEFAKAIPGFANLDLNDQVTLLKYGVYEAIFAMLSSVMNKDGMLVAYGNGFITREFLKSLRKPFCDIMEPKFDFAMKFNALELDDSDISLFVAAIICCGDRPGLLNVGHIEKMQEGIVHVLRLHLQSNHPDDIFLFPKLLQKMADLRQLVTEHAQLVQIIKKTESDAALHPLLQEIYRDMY

In test [14] the target is Nuclear receptor ROR-gamma (Homo sapiens) (UniProt P51449). Put plainly: qHTS assay for small molecule antagonists of the retinoid-related orphan receptor gamma (ROR-gamma) signaling pathway (AID 651802).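 Also: luciferase reporter luminescence driven by ROR response element; % is scaled to controls: 0 for no effect and ±100 for the full control effect; nearly all actives have a fitted effect of over 60% in size.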 The following applies: ROR-gamma antagonist cell reporter assay; series mostly up to 92.2 µM. The essentials:
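CHO, TET-inducible ROR + RORE-LUC reporter, 1536-well qHTS. Compound pinned, doxycycline added, 16hr 37C/5% CO2. ONE-Glo, 30 min RT, luminescence; signal drop scored as antagonism.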

Test [15] is described as follows: qHTS assay for small molecule agonists of the antioxidant response element (ARE) signaling pathway measured by Nrf2-dependant transcriptional activity (AID 720636; active = well fitted curve in the direction sought with a large enough effect in the repeat runs; an effect the other way counts as inactive or inconclusive; also: % of control where 0% means no effect). The conditions noted are these: ARE-luc HepG2, Nrf2 luciferase reporter, 16 h; series mostly up to 92.4 µM. The essentials: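 ARE-luc HepG2 cells carrying an Nrf2-responsive luciferase reporter, in medium with 1% dialyzed FBS, exposed to compound for 16 hr at 37 C, 5% CO2. Luminescence read 30 min after ONE-Glo addition.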

Test [16] in a line: qHTS assay for small molecule agonists of the antioxidant response element (ARE) signaling pathway measured by Nrf2-dependant transcriptional activity - cell viability counter screen (AID 720653; active = well fitted curve in the direction sought with a large enough effect in the repeat runs; an effect the other way counts as inactive or inconclusive; also: % is scaled to controls: 0 for no effect and ±100 for the full control effect). The conditions noted are these: ARE-bla HepG2 viability, CellTiter-Glo ATP luminescence, 16 h; stronger effect = lower value. The gist of the method:
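ARE-bla HepG2 cells (2,000/well) rested 5 hrs at 37C/5% CO2, then exposed to compounds in DMSO for 16 hrs. Viability was read in the same wells as intracellular ATP by luminescence, 30 min at room temperature after reagent addition.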

A short description of test [17]: qHTS assay for environmental chemicals that activate the Aryl hydrocarbon Receptor (AhR) signaling pathway (AID 651777). Also: % of control where 0% means no effect; nearly all actives have a fitted effect of over 15% in size. The following applies: 1A2-DRE human hepatoma cells, luciferase, 24 h; activation: stronger effect = higher value. The essentials:
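Human hepatoma 1A2-DRE cells stably carrying a DRE/CYP1A2 promoter–luciferase reporter, 1,200 cells/well, exposed to compound 24 hr at 37 C. Luciferase read by One-Glo luminescence after 30 min at room temperature; increased signal marks AhR activation.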

Test [18] can be described thus: qHTS assay for small molecule antagonists of the retinoid-related orphan receptor gamma (ROR-gamma) signaling pathway - cell viability counter screen (AID 720652; active = well fitted curve in the direction sought with a large enough effect in the repeat runs; an effect the other way counts as inactive or inconclusive;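 also: compound exposure lasted 16 hr before ATP read; % is scaled to controls: 0 for no effect and ±100 for the full control effect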). The conditions noted are these: RORgamma reporter cell line viability counter screen; series mostly up to 92.2 µM. The gist of the method: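 Luminescence from CellTiter-Glo after 30 min at room temperature reported cellular ATP as the cytotoxicity measure. Cells were the CHO reporter line with doxycycline-induced ROR-gamma expression, exposed to compound for 16 hr at 37 C.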

Test [19] can be described thus: qHTS assay for small molecule activators of the nuclear factor-kappa B (NF-kB) signaling pathway (AID 651749; active = well fitted activation curve with a large enough effect in the signal ratio; the % refers to the signal ratio; also: % of control where 0% means no effect). The following applies: NF-kB-bla ME-180 cells, beta-lactamase FRET ratio, 16 h; stronger effect = higher value. The essentials:
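Screening used 2,000 ME-180 reporter cells per well exposed to pinned compound (23 nL) or DMSO; after 16 hr at 37C, beta-lactamase expression under NF-kB control was assessed through FRET.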

Test [20] can be described thus: qHTS assay to identify small molecules that stimulate interleukin-8 (IL-8) secretion (AID 651758; active = well fitted activation curve with a large enough effect in the signal ratio; the % refers to the signal ratio; also: 0% is about no effect). The following applies: HTRF ratio (665/615); series mostly up to 92.2 µM. The gist of the method:
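THP-1, 2000 cells/well; cpd 16 h, 37 C; add cryptate + XL665 anti-IL-8 Abs; RT 1-3 h; TR-FRET read.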

The results in this text go back to PubChem BioAssay (NCATS).

Records with an inconclusive call do not appear. The source made the active and inactive calls. Unless noted, calls follow the shape of the dose curve; as a rule, active = well fitted curve in the direction sought with a large enough effect; inconclusive = small, poorly fitted or top-dose-only effect, or another doubt; inactive = no such curve, though single readings can be large; an effect the other way counts as inactive or inconclusive.

Nuclear receptor ROR-gamma (Homo sapiens), sequence (P51449 whole entry, looked up): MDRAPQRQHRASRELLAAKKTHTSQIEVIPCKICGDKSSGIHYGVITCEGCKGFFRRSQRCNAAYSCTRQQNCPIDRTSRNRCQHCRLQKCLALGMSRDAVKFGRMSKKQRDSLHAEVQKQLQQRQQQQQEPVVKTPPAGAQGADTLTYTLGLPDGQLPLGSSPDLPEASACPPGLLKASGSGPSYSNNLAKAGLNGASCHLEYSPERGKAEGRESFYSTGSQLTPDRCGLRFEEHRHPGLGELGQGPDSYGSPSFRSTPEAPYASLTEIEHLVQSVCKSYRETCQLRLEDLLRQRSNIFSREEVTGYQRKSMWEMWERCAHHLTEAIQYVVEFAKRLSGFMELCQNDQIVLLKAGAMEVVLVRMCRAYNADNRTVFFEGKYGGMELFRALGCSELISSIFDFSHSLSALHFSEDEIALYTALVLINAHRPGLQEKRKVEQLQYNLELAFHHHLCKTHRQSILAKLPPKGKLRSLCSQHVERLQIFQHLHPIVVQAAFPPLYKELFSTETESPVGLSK
Tumor necrosis factor (Homo sapiens), sequence (P01375 whole entry, looked up): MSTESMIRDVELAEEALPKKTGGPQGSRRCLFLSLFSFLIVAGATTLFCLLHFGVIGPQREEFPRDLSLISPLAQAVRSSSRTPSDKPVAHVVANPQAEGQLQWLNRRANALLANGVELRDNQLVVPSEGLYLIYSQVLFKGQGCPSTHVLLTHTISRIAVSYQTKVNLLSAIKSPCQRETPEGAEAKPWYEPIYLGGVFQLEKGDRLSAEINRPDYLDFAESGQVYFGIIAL
Thyroid hormone receptor beta (Homo sapiens), sequence (P10828 whole entry, looked up): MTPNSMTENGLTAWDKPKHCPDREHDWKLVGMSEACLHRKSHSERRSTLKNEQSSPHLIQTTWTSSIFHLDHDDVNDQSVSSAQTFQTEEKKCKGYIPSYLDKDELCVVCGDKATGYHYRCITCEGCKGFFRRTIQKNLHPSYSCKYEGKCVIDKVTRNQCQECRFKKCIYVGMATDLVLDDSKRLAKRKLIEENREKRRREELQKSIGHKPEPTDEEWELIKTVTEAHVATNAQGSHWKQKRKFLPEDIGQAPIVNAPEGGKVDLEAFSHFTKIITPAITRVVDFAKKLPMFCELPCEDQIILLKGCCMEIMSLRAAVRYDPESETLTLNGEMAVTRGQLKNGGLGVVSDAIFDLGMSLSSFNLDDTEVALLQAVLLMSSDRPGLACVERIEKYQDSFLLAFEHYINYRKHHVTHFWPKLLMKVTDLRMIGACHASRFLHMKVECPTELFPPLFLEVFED

As for `FC(F)(F)c1cccc(Cl)c1`, the max response was -1.24% in test [1]; 3.78% in test [4]; 6.29% (inactive) in test [5]; -9.21% (inactive) in test [13]; -9.33% (inactive) in test [16]. Moreover, the compound was classed as inactive in [2], in test [3] and in test [15]. Also, the activity change % (negative = inhibition) in [6] is -4.74% (inactive). Also, the Potency entry in [7], in [8], in [10], in test [11], in test [12] and in test [14] was “inactive” in each case. In addition, the activation in test [9] was -1.63% (inactive).
With `Nc1nc(CC(=O)O)cs1`, the max response in [1] is -4.19%; in test [4], -14%; in [5] it was -13.3% (inactive); in test [13], 1.57% (inactive); in test [16], 4.24% (inactive). Moreover, the outcome in [2], in [3] and in test [15] was inactive. Moreover, the activity change % (negative = inhibition) in test [6] is 1.64% (inactive). The Potency result in test [7], in test [8], in [10], in test [11], in [12] and in [14] was “inactive” in each case. The Potency result in test [18] was “inactive”. Besides, the activation was -1.45% (inactive) in test [9] and -0.467% (inactive) in test [17].
As for `CC(=O)CCc1ccccc1`, the max response is -7.54% in test [1], -0.836% in [4], 0.594% (inactive) in [5] and 0.48% (inactive) in test [13]. Further, the result in test [2], in [3] and in [15] was inactive. In addition, the activity change % (negative = inhibition) in [6] is 12% (inactive). The Potency result in [7], in test [8], in [10], in [12], in [14] and in test [18] was “inactive” throughout. Also, the activation in [9] was -1.61% (inactive); in test [19], 0.0566% (inactive).
For `Cc1cccc(Br)c1`, the max response is -0.411% in [1]; -8.74% in [4]; 17.3% (inactive) in test [5]; -5.52% (inactive) in test [13]; 6.53% (inactive) in test [16]. The compound was called inactive in test [2], in [3] and in test [15]. The activity change % (negative = inhibition) in test [6] is 0.545% (inactive). Further, the Potency entry in test [7], in [8], in [10], in test [11], in test [12] and in [14] was “inactive” in each case. Besides, the Potency entry in test [18] is “inactive”. The activation in test [9] was -1.99% (inactive); in [17], 0.194% (inactive).
Consider `C=CC(=O)OCCCC`, for which the max response in [1] is -9.05%; in [4] it was 3.81%; in test [5], -2.2% (inactive); in test [13], 0.0985% (inactive); in [16], -3.72% (inactive). Besides, the call in test [2], in [3] and in [15] was inactive. Also, the activity change % (negative = inhibition) in test [6] was 1.99% (inactive). For the same compound, the Potency entry in test [7], in test [8], in test [10], in test [12], in [14] and in test [18] was “inactive” throughout. Besides, the results for the activation in test [9] and in test [17] were -0.944% (inactive) and 0.108% (inactive), respectively.
As for `CC1(N)CCC(C(C)(C)N)CC1` (stereo not drawn), the max response was -6.34% in test [1], 4.37% in test [4], 0.335% (inactive) in [5] and 0.74% (inactive) in test [13]. Further, the call in [2], in [3] and in test [15] was inactive. In addition, the activity change % (negative = inhibition) in [6] was -1.11% (inactive). Further, the Potency entry in test [7], in test [8], in test [10], in test [12], in [20] and in test [14] was “inactive” throughout. The Potency entry in [18] was “inactive”. Besides, the activation in test [9] is 0.302% (inactive); in test [19] it was -1.08% (inactive); in test [17] it was -0.642% (inactive).
